Experimental data published in PubChem BioAssay (NCI).
The panel holds about 79,000 compounds, 15% with a hit somewhere; the sample as a whole holds those more often. Calls of active or inactive are those of the source. Cut-off read from the data, not from the text of the source: active = growth inhibition above about 70%; inactive = the rest.

What was measured:
[1] = NCI Yeast Anticancer Drug Screen. Data for the wt2 strain (AID 169);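 note: 0% = growth of vehicle-treated yeast cultures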; conditions: S. cerevisiae wt2 strain growth inhibition, hits give high values
In short: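 Against vehicle-treated controls, the growth of yeast exposed to each compound was compared, and the inhibition was recorded.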

[2] = NCI Yeast Anticancer Drug Screen. Data for the mlh1 strain (AID 171);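 note: 0% = growth of vehicle-treated control cultures of the same strain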; conditions: S. cerevisiae mlh1 strain growth inhibition, hits give high values
In short: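 Measured: yeast growth. Reference: vehicle-treated controls. Organism: strain with a defined alteration affecting DNA damage repair or cell cycle control, treated with compound.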

[3] = NCI Yeast Anticancer Drug Screen. Data for the sgs1 strain (AID 173);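 note: 0% = growth of vehicle-only control cultures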; conditions: S. cerevisiae sgs1 mutant, hits give high values
In short: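 Each compound was added to cultures of the altered yeast strain. Growth was recorded, and inhibition was derived by comparison with vehicle controls.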

[4] = NCI Yeast Anticancer Drug Screen. Data for the mlh1 rad18 strain (AID 175); conditions: S. cerevisiae mlh1 rad18 strain growth inhibition, hits give high values
In short: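 Genetically defined yeast (DNA repair-deficient) exposed to compounds; growth inhibition determined relative to vehicle.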

[5] = NCI Yeast Anticancer Drug Screen. Data for the rad18 strain (AID 177); conditions: S. cerevisiae rad18 mutant growth inhibition, hits give high values
In short: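 Vehicle-treated cultures served as the baseline for scoring compound-induced growth inhibition in DNA-repair-mutant yeast.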

[6] = NCI Yeast Anticancer Drug Screen. Data for the rad52 strain (AID 147);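 note: 0% = growth of vehicle-treated control cultures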; conditions: S. cerevisiae rad52 mutant growth inhibition, hits give high values
In short: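 The repair-mutant yeast strain was incubated with compounds, then growth was read and inhibition derived relative to vehicle.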

[7] = NCI Yeast Anticancer Drug Screen. Data for the wt1 strain (AID 149);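 note: 0% = growth of vehicle-treated wt1 cultures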; conditions: S. cerevisiae wt1 strain (SPY 50644) growth inhibition, hits give high values
In short: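 Readout: yeast growth inhibition, normalised to vehicle controls, in the wt1 strain exposed to test compounds.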

[8] = NCI Yeast Anticancer Drug Screen. Data for the rad50EPP+ strain (AID 151);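 note: 0% = growth of vehicle-treated control cultures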; conditions: S. cerevisiae rad50 mutant strain, hits give high values
In short: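 Vehicle-normalised growth inhibition; rad50EPP+ yeast strain, altered in DNA damage repair, compound-treated.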

[9] = NCI Yeast Anticancer Drug Screen. Data for the mgt1 strain (AID 153); conditions: S. cerevisiae mgt1 mutant growth inhibition, hits give high values
In short: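 Vehicle-normalized growth inhibition is determined in mgt1 yeast, a strain selected for a defined alteration in DNA repair or cell cycle control.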

[10] = NCI Yeast Anticancer Drug Screen. Data for the rad50 strain (AID 155);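 note: 0% = growth of vehicle-only cultures of the same strain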; conditions: S. cerevisiae rad50 strain growth inhibition, hits give high values
In short: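 Compounds were tested on a yeast strain with an engineered DNA damage repair alteration; the reported value is growth inhibition normalised to vehicle treatment.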

[11] = NCI Yeast Anticancer Drug Screen. Data for the mec2-1 strain (AID 157); conditions: S. cerevisiae mec2-1 strain, hits give high values
In short: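 Mutant yeast (mec2-1) grown with compound; growth inhibition relative to vehicle control reported.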

[12] = NCI Yeast Anticancer Drug Screen. Data for the rad14 strain (AID 159);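 note: 0% = growth of vehicle-treated control cultures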; conditions: S. cerevisiae rad14 strain growth inhibition, hits give high values
In short: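 Compound-treated yeast with a defined DNA-repair lesion; growth inhibition normalised to vehicle-treated cultures.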

[13] = NCI Yeast Anticancer Drug Screen. Data for the sgs1 mgt1 strain (AID 161);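 note: 0% = growth of cultures given vehicle only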; conditions: S. cerevisiae sgs1 mgt1 strain, hits give high values
In short: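 Compounds are added to genetically altered yeast, and growth is compared with cultures given vehicle alone to give percent inhibition.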

[14] = NCI Yeast Anticancer Drug Screen. Data for the CLN2oe strain (AID 163);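 note: 0% = growth of vehicle-only control cultures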; conditions: S. cerevisiae CLN2oe strain, hits give high values
In short: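 Compounds are applied to yeast harbouring a defined cell-cycle control change; reduced growth compared with vehicle-treated controls gives the value.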

[15] = NCI Yeast Anticancer Drug Screen. Data for the cln2 rad14 strain (AID 165);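 note: 0% = growth equal to vehicle treated cultures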; conditions: S. cerevisiae cln2 rad14 strain, hits give high values
In short: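 Readout is yeast growth inhibition versus vehicle-treated controls, using a strain with cln2 and rad14 alterations exposed to compound.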

[16] = NCI Yeast Anticancer Drug Screen. Data for the bub3 strain (AID 167); conditions: S. cerevisiae bub3 mutant strain, hits give high values
In short: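 Growth of a checkpoint-deficient yeast mutant is measured after compound exposure. Values represent inhibition relative to vehicle.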

[17] = at 5.0 µM (retest, dose inferred, filed as 0.5)
[18] = at 50.0 µM (retest, dose inferred, filed as 5.0)

Measured: growth inhibition

O=C1C=C(c2ccccc2)OC1(c1ccccc1)N1CCOCC1 (stereo unspecified)
inactive: [1]; at 1.2 µM 0% | [1]; at 3.7 µM -1% | [1]; at 11.0 µM -3% | [1]; at 33.0 µM 52% | [2]; at 1.2 µM 3% | [2]; at 3.7 µM 1% | [2]; at 11.0 µM -7% | [2]; at 33.0 µM 55% | [3]; at 1.2 µM 0% | [3]; at 3.7 µM 0% | [3]; at 11.0 µM 4% | [4]; [17] -17% | [4]; at 50.0 µM -1.85% | [5]; at 1.2 µM 1% | [5]; at 3.7 µM -4% | [5]; at 11.0 µM -2% | [5]; at 33.0 µM 7%
active: [1]; at 100.0 µM 98% | [2]; at 100.0 µM 98% | [3]; at 33.0 µM 76% | [3]; at 100.0 µM 98% | [4]; [18] 75% | [5]; at 100.0 µM 98%

CC1CC(C)(C)CC(OCCN2CCCCC2)(c2ccccc2)C1 (stereo unspecified)
active: [6]; at 100.0 µM 84% | [9]; at 100.0 µM 83% | [10]; [18] 89% | [10]; at 50.0 µM 87.8% | [10]; at 100.0 µM 82% | [12]; at 100.0 µM 99% | [13]; [18] 79% | [13]; at 50.0 µM 83.5% | [14]; at 100.0 µM 87% | [16]; [18] 74% | [16]; at 50.0 µM 78.8% | [16]; at 100.0 µM 75% | [1]; at 100.0 µM 80% | [2]; at 100.0 µM 87% | [3]; at 100.0 µM 95% | [4]; [18] 79% | [4]; at 50.0 µM 84.8% | [5]; at 100.0 µM 91%
inactive: [6]; at 1.2 µM -1% | [6]; at 3.7 µM 8% | [6]; at 11.0 µM 15% | [6]; at 33.0 µM 25% | [7]; at 1.2 µM 2% | [7]; at 3.7 µM 5% | [7]; at 11.0 µM 12% | [7]; at 33.0 µM 14% | [7]; at 100.0 µM 32% | [8]; at 1.2 µM -5% | [8]; at 3.7 µM 1% | [8]; at 11.0 µM -3% | [8]; at 33.0 µM -3% | [8]; at 100.0 µM -2% | [9]; at 1.2 µM 0% | [9]; at 3.7 µM 2% | [9]; at 11.0 µM 10% | [9]; at 33.0 µM 32% | [10]; at 1.2 µM 3% | [10]; at 3.7 µM 8% | [10]; [17] 28% | [10]; at 11.0 µM 19% | [10]; at 33.0 µM 25% | [11]; at 1.2 µM 0% | [11]; at 3.7 µM 3% | [11]; [17] 4% | [11]; at 11.0 µM 10% | [11]; at 33.0 µM 11% | [11]; [18] 10% | [11]; at 50.0 µM 36.3% | [11]; at 100.0 µM 54% | [12]; at 1.2 µM 7% | [12]; at 3.7 µM 21% | [12]; at 11.0 µM 37% | [12]; at 33.0 µM 62% | [13]; [17] 4% | [14]; at 1.2 µM 2% | [14]; at 3.7 µM 7% | [14]; at 11.0 µM 20% | [14]; at 33.0 µM 50% | [15]; [17] -1% | [15]; [18] 26% | [15]; at 50.0 µM 52.2% | [16]; at 1.2 µM -3% | [16]; at 3.7 µM 4% | [16]; [17] -16% | [16]; at 11.0 µM 17% | [16]; at 33.0 µM 52% | [1]; at 1.2 µM 0% | [1]; at 3.7 µM 5% | [1]; at 11.0 µM 21% | [1]; at 33.0 µM 32% | [2]; at 1.2 µM 1% | [2]; at 3.7 µM 5% | [2]; at 11.0 µM 17% | [2]; at 33.0 µM 15% | [3]; at 1.2 µM 3% | [3]; at 3.7 µM 12% | [3]; at 11.0 µM 40% | [3]; at 33.0 µM 63% | [4]; [17] 7% | [5]; at 1.2 µM -3% | [5]; at 3.7 µM 11% | [5]; at 11.0 µM 30% | [5]; at 33.0 µM 55%
